Source: PubChem BioAssay (several laboratories)
Shn3 inh set2 = inhibitors of Schnurri-3 3'UTR reporter in osteoblasts | Clone20 osteoblast Shn3 3'UTR firefly luciferase, 24 h | inhibition, % at 12.5 µM | actives 0.52% (n = 360,000) | AID 588674;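 active = mean inhibition of at least 75% with every replicate also reaching 75%; inconclusive = mean inhibition at least 75% but some replicate below; inactive = mean inhibition below 75%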;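 also: 0% = median of neutral control wells and 100% = pilot-screen positive control compound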
TROY signal inh = blocks TROY-dependent signaling in reporter cells; Q293 LMP1-TROYcd NF-kB luciferase reporter, 4 h; inhibition, % at 10 µM; actives 0.98% (n = 360,000); AID 1347056;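 active = compounds whose plate-normalised and pattern-corrected inhibition of the luciferase reporter signal at the single screening dose is 50% or more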
EBV LMP1 NFkB = reduces LMP1-driven NF-kappaB luciferase signal | actives 0.69% (n = 350,000) | AID 504558 | LMP1-induced NF-kappaB luciferase reporter cells, luminescence | inhibition, % at 12.5 µM; in the data active = inhibition above about 41%; inconclusive = no clear call, values can overlap the other calls;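 also: 0% = neutral control wells and 100% = reference inhibitor control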
TRPM1 prom inh = MITF TRPM1 promoter inhibition in SK-MEL-5 cells. SK-MEL-5 TRPM1 promoter luciferase, 24 h. inhibition, % at 12.5 µM. actives 0.83% (n = 330,000). AID 488899;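 active = mean inhibition across replicates of 60% or more, whatever share of single replicates reaches that level; inconclusive = some that reach 60%, reason not given; inactive = mean inhibition across replicates below 60%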
Peg3 promoter = inhibitors of Peg3 promoter; HeLa PEG-Prom luciferase reporter, luminescence, overnight; inhibition, % at 20 µM; actives 1.7% (n = 360,000);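 active = inhibition of at least 50% at 20 µM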
TWEAK Fn14 block = inhibitors of TWEAK-Fn14 interaction signaling; TWEAK-stimulated Fn14 reporter cells, luciferase luminescence, 8 h; inhibition, % at 10 µM; actives 2% (n = 360,000); AID 1159606; in the data active = inhibition above about 50%
* hit, by the source's call; ? = inconclusive; / = no result shown. A selection: hits, their analogues and other compounds. The true share with any hit is near 4.1%.

SMILES | Shn3 inh set2 | TROY signal inh | EBV LMP1 NFkB | TRPM1 prom inh | Peg3 promoter | TWEAK Fn14 block
O=C(CSc1ncccc1-c1nc2ccccc2[nH]1)N1CCN(c2ccccc2F)CC1 | -2 | 57* | 9 | 6 | 11 | 71*
Clc1cc(Br)ccc1OCCCNCc1ccccc1 | 15 | -24 | -3 | -5 | 56* | -21
O=C(c1cc2ccccc2o1)N1CCN=C1SCc1cccnc1 | -25 | -12 | -4 | -18 | -83 | 12
N#Cc1cc(-c2ccccc2)nc(Oc2ccccc2)n1 | 0 | 48 | 5 | 6 | 24 | 61*
Cc1ccc(NC(=O)c2ccc(N3CCOCC3)c([N+](=O)[O-])c2)cc1S(=O)(=O)N1CCOCC1 | 70 | 39 | 11 | 29 | 65* | 45
NC(N)=NCCCS(=O)(=O)Nc1ccc(Nc2c3ccccc3nc3cc([N+](=O)[O-])ccc23)cc1 | 3 | -12 | 2 | -3 | -8 | -15
CCOC(=O)c1cnc2c(cnn2C)c1NCCC#N | -8 | -20 | 7 | 3 | -3 | -7
CN(C)c1ccc(C(=O)/C=C/c2ccco2)cc1 | -131 | -42 | -28 | -44 | -246 | -9
Cc1c2ccccc2cc[n+]1CCCS(=O)(=O)[O-] | 16 | 14 | 8 | -2 | -3 | 13
CN(C)c1cccc(C(=O)NNC(=O)CN2C(=O)C3CC=CCC3C2=O)c1 (centres undefined) | -75 | 53* | -32 | -47 | -287 | 53*
C(C#CCCCCCCCCC[n+]1ccccc1)#CCCCCCCCCC[n+]1ccccc1 | ? | 44 | 37 | 101* | 105* | 90*
COc1ccc(CNC(=O)C(C)OC(=O)c2cccc(N(C)C)c2)cc1 (centres undefined) | -13 | -22 | 1 | 7 | 13 | -19
O=C(c1cc(C2CC2)nc2ccc(Br)cc12)N1N=C(C(F)F)CC1(O)C(F)F (centres undefined) | 1 | 54* | -15 | 8 | 60* | 20
COc1cc(NC(=O)C2CC(c3c(F)cccc3Cl)=NO2)cc(OC)c1OC (centres undefined) | 65 | 19 | 0 | -1 | 14 | 2
CC1(C(=O)NCC2CC2)CCN1C(=O)C1(c2ccccc2)CC1 (centres undefined) | -9 | -15 | / | / | -3 | -7
CCN(CC)CCn1c(=N)n(CCO)c2ccccc21 | -11 | 2 | 6 | -10 | -6 | 4
O=[N+]([O-])c1ccc(C2=Nn3c(Cn4nnc5ccccc54)nnc3SC2)cc1 | -1 | 4 | 1 | 1 | 15 | -9
Cc1ccccc1CN1CCN(C/C=C/c2ccccc2)CC1 | 3 | 12 | 10 | -7 | 28 | 58*
O=C(C(Cl)Cl)N1CC2CCC(CC2)C1 | -29 | 7 | -1 | 10 | 13 | 9
O=c1[nH]c2ccccc2nc1-c1ccccc1 | -51 | -35 | -3 | -12 | -121 | -15
CCOCCCNC(=O)/C(C#N)=C/c1cc(OC)c(O)c([N+](=O)[O-])c1 | -7 | 19 | -6 | 9 | 10 | 35
Cc1ccc(N=C(NO)c2nonc2N)cc1 | -33 | -3 | -26 | -23 | -47 | 4
CCCNC(=O)c1ccc(N2CCC3(CC2)CC(c2cccc(Br)c2)=NO3)c(NC(=O)c2ccc(Cl)c([N+](=O)[O-])c2)c1 | 9 | -16 | 2 | 44 | 73* | 28
CC(Sc1nnc2n1CCCCC2)C(=O)Nc1ccccc1[N+](=O)[O-] (centres undefined) | -8 | -8 | -9 | 0 | 18 | 8
CCN(CC)S(=O)(=O)c1ccc(OC(C)C)c(NC(=O)c2c3c(nc4ccccc24)CCN(Cc2ccccc2)C3)c1 | 36 | 7 | 16 | 17 | 55* | 26
SMILES | Shn3 inh set2 | TROY signal inh | EBV LMP1 NFkB | TRPM1 prom inh | Peg3 promoter | TWEAK Fn14 block
COCCCn1c(C(=O)N2CCOCC2)cc2c(=O)n3cccc(C)c3nc21 | -15 | -11 | -2 | 1 | 12 | 15
CN(C)c1ccc(C(=S)Nc2ccccc2)cc1 | -43 | 82* | 3 | -19 | -77 | 95*
CC(=O)NCCC(=O)Nc1cc(S(=O)(=O)N2CCOCC2)ccc1Oc1ccc(F)cc1 | 7 | -5 | 0 | 0 | -1 | 3
COc1ccc2cc3c(N)nn(C(=O)c4cccc([N+](=O)[O-])c4)c3nc2c1 | -21 | 10 | 46* | 7 | -11 | 47
Cc1sc(NC(=O)Cc2ccc3c(c2)OCO3)nc1-c1ccc2c(c1)CCN2C(=O)c1ccccc1F | 35 | -8 | 8 | 0 | -19 | 51*
COc1ccc(Nc2oc(COc3ccc(Cl)cc3)nc2C#N)cc1 | 19 | 32 | 46* | 27 | 47 | 88*
Cc1ccc(-c2nc(CS(=O)(=O)CC(=O)NCCN3CCCC3)c(C)o2)cc1 | -4 | -12 | 6 | 6 | -22 | 11
O=C(CSc1cn(Cc2ccccc2)c2ccccc12)NCc1ccc(F)cc1 | 1 | 6 | -9 | / | 13 | 14
CCn1cc(C(=O)Nc2ccc(OC)c(S(=O)(=O)N3CCCCC3)c2)c(=O)c2ccc(C)nc21 | -3 | 2 | -34 | 3 | -1 | -5
CCOC(=O)c1cc(-c2ccccc2C)nn1Cc1cc(C)no1 | -61 | -69 | 58* | -68 | -165 | -53
O=C1OCCC1Sc1nnc(-c2ccccc2)o1 (centres undefined) | 11 | -24 | -3 | 10 | -5 | -9
Fc1ccc(-n2nnc(-c3cccnc3)n2)cc1 | -87 | -46 | -20 | -65 | -268 | -39
CCOc1cc(NC(=O)CCl)c(OCC)cc1NC(=O)CCl | 1 | 8 | -17 | 76* | 50* | 44
O=C(CN1C(=O)c2ccccc2S1(=O)=O)c1ccccc1 | 52 | 77* | 61* | 60 | 53* | 100*
CCCCCOc1ccc(NS(C)(=O)=O)cc1 | -25 | -40 | 78* | -28 | -159 | -19
N#C/C(=N\Nc1cccc([N+](=O)[O-])c1)C(=O)c1ccc(Br)cc1 | 27 | 33 | 38 | 43 | 21 | 52*
C/C(=N/NC(=O)Cc1ccccc1)c1ccc(C)s1 | -9 | -8 | -5 | -28 | -89 | -33
Nc1nonc1-n1nnc(C(=O)N/N=C/c2cccc(O)c2)c1CN1CCCC1 | 0 | -29 | 6 | 3 | 10 | -14
Cc1ccc(S(=O)(=O)NCc2ccccc2)s1 | -7 | -8 | -1 | 11 | 1 | 8
O=C(C1CC(=O)N(c2ccc(Cl)cc2)C1)N1CCC(c2nc3ccccc3[nH]2)CC1 (centres undefined) | -1 | -8 | 5 | 7 | 12 | -28
COc1ccc(-c2nc3ccc([N+](=O)[O-])cc3[nH]2)cc1 | -9 | -8 | -9 | -46 | -232 | 42
Cc1cc(Nc2cccc([N+](=O)[O-])c2)n2c(nc3ccccc32)c1C#N | ? | 26 | 50* | 76* | 17 | 77*
COc1ccc(Cn2nnnc2C(C(C)C)N(Cc2ccco2)Cc2cccs2)cc1 (centres undefined) | 39 | / | -4 | -1 | 19 | 80*
